Screens: PubChem, National Center for Advancing Translational Sciences (NCATS)
Tau fibril ThT: blocks human tau fibril formation measured by thioflavin T; P10636; recombinant tau K18 P301L, heparin-induced fibrillization, ThT fluorescence; Potency, µM (highest dose often 57.4 µM), inactives show at the top dose activity, negative = inhibition, hits mostly inhibitors; 2.1% of 270,000 active; also: potency is read from the fitted curve at half-maximal effect; nearly all actives have a fitted effect of over 55% in size
Target sequence (P10636 561-689 P618L limits assumed): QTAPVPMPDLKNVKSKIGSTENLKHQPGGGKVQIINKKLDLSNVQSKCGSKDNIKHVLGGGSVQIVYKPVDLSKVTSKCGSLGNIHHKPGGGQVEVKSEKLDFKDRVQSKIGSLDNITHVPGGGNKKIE
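Heparin-induced fibrillization of the P301L-mutant K18 repeat-domain fragment of human tau was followed by ThT binding in quantitative high-throughput format.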
Tau fluor cs: counter-screen for tau fibril formation inhibitors. 0.93% of 280,000 active. AID 1463. tau K18 P301L Alexa594 fluorescence, heparin fibrillization. Potency, µM (highest dose often 57.7 µM), inactives show top-dose activity change, negative = decrease; also: potency is read from the fitted curve at half-maximal effect; nearly all actives have a fitted effect of over 55% in size
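Human tau K18 P301L (15 uM unlabeled, 0.24 uM Alexa 594-labeled) in 100 mM sodium acetate pH 7 with 20 uM heparin, 6 hr at 37 C. ThT 30 uM added, 1 hr ambient; Alexa 594 FP and total fluorescence read at 555/632 nm.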
TRb SRC2 PPI: inhibitors of human thyroid hormone receptor beta-SRC2 interaction | P10828 | TRbeta-SRC2 peptide binding, fluorescence polarization; receptor liganded with 1 µM T3 | Potency, µM (top dose mostly 106 µM), for inactives: at the top dose activity change, negative = inhibition, hits mostly inhibitors | 0.065% of 280,000 active;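 also: potency is read from the fitted curve at half-maximal effect; plate controls were bound peptide for no effect and peptide without receptor for full effect; nearly all actives have a fitted effect of over 50% in size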
Target sequence (P10828 whole entry, looked up): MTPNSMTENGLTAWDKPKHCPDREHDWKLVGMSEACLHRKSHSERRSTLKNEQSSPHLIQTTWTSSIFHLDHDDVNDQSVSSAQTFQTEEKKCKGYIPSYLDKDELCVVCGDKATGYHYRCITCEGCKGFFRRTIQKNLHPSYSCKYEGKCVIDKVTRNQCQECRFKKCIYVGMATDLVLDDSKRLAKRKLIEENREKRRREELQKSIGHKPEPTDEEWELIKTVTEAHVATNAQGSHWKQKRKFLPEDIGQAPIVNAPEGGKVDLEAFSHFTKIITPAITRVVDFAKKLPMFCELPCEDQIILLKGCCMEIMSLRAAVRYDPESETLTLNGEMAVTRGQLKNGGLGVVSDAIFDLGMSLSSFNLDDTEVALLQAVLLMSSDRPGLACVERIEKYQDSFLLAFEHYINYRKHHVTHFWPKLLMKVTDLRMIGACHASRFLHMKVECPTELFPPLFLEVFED
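TRb LBD 0.6 uM + Texas Red SRC2 peptide 20 nM, 1 uM T3, Tris buffer w/ 5% DMSO; compound pinned, 5 h RT; FP read ex 555/em 632; normalized to unbound and bound controls.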
PNC inhibitor: blocks assembly of the perinucleolar compartment | PC3M PTB-GFP, PNC prevalence imaging, 16 h; active compounds read low | activity change (PNC), negative = inhibition, % at 10 µM | 3.1% of 140,000 active;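 active = readout at or below -70, meaning at least 70% loss of cells showing the perinucleolar compartment, a nuclear body marking cancer cells; inconclusive = readout between -30 and a set limit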;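 also: plate controls were DMSO wells for no effect and camptothecin positive control wells for full effect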
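Compounds are pinned in duplicate onto adhered PC3M cells stably expressing GFP-tagged PTB and incubated 16 h at 37 C. Cells are then fixed, nuclei stained with Hoechst, and PNC-positive cells counted.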
Tau FP inhib: blocks human tau fibril formation measured by polarization; AID 1468; Potency, µM (doses to about 57.7 µM), for inactives: at the top dose activity, negative = inhibition, most hits filed as inhibitors; P10636; 0.39% of 280,000 active; K18 P301L tau heparin fibrillization, Alexa594 FP, 6 h; also: potency is read from the fitted curve at half-maximal effect; nearly all actives have a fitted effect of over 55% in size
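Compound effects on tau fibrillization are measured by Alexa 594 fluorescence polarization (ex 555, em 632 nm). K18 P301L tau is used at 15 uM with 0.24 uM labeled tracer, and 20 uM heparin induces aggregation over 6 hr at 37 C.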
TR SRC2 fluor cs: Texas Red fluorescence interference in TRb-SRC2 counter-screen. Potency, µM (titrated, usually from 106 µM), for inactives: at the highest dose fluorescence change, negative = quenching. TRb/SRC2 Texas Red total fluorescence interference. AID 1479. 0.29% of 280,000 active; active = well fitted curve in either direction with a large enough effect; inconclusive = small, poorly fitted or top-dose-only effect; also: potency is read from the fitted curve at half-maximal effect
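Human TRb ligand-binding domain at 0.6 uM with 20 nM Texas Red SRC2 peptide in Tris buffer containing 1 uM T3 and 5% DMSO, incubated with compound 5 h at ambient temperature. Total fluorescence (555/632 nm) calculated as parallel + 2 × perpendicular.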
An asterisk follows results filed as active; u = inconclusive; x = not tested or not shown; [ ] = dose if it differs, or a comment. A selection: hits, their analogues and other compounds. The true share with any hit is near 4.6%. Unless noted, calls follow the shape of the dose curve; as a rule, active = well fitted curve in the direction sought with a large enough effect; inconclusive = small, poorly fitted or top-dose-only effect, or another doubt; inactive = no such curve, though single readings can be large; an effect the other way counts as inactive or inconclusive. Unless noted, % is scaled to controls: 0 for no effect and ±100 for the full control effect.

SMILES | Tau fibril ThT | Tau fluor cs | TRb SRC2 PPI | PNC inhibitor | Tau FP inhib | TR SRC2 fluor cs
O=C(OCc1nc2ccccc2s1)c1ccc(Br)o1 | -10% | -9% | 11% | x | 6% | -4%
C=C[C@@H](C1=CC(=O)C(OC)=C(OC)C1=O)c1ccccc1 | 28µM* | u | -6% | x | u | -2%
O=C(Nc1ccc2c(c1)N(Cc1ccccc1)C(=O)c1ccccc1S2)NC1CC1 | 6% | u | -4% | -1 | 22µM* | -1%
Cc1ccc(C(=O)N/N=C/c2ccc(-c3ccccc3[N+](=O)[O-])o2)cn1 | 7% | 4% | u | 19 | 6% | 32µM*[quencher]
O=C(CC1Oc2ccc(Cl)cc2NC1=O)NC1CCCCCC1 (stereo not given) | -2% | -5% | 1% | -3 | -4% | -2%
CC1C(=O)C(C)C(c2ccc([N+](=O)[O-])cc2)NC1c1ccc([N+](=O)[O-])cc1 (stereo not given) | -6% | -15% | -3% | x | 6% | -2%
O=C(Nc1ccc(O)cc1)/C(=C\C=C\c1ccccc1)NC(=O)c1ccccc1 | u | 18µM*[quencher] | 1% | x | -6% | -3%
O=C(NC(=S)NCc1ccc(-c2nc3ccccc3s2)cc1)c1ccco1 | -8% | u | -1% | 47 | u | 4%
COc1ccc(NS(=O)(=O)c2ccc(N)cc2)nn1 | -4% | -4% | -1% | -15 | 0% | -1%
Cn1c(=O)c2c(nc(CN3CCC(C(N)=O)CC3)n2Cc2ccccc2F)n(C)c1=O | -4% | 11% | -8% | -115* | 8% | 1%
O=C(Nc1cccc(S(=O)(=O)NCc2ccco2)c1)c1cc(-c2ccccc2)nc2ccccc12 | -6% | u | -4% | 70 | u | 0%
CCCCCCCC(=O)OC[C@H](CO)OC(=O)CCCCCCC | 0% | -2% | 2% | x | 2% | -2%
CCOC(=O)c1ccc(NC(=O)Cn2c3ncccc3c(=O)n2-c2ccc(C)c(C)c2)cc1 | -14% | u | -4% | x | u | 1%
COc1ccc(C2C(C(C)=O)=C(Nc3ccccc3)CC(C)(O)C2C(C)=O)cc1OC (stereo not given) | 6% | 1% | -18% | -119* | -7% | 3%
C=CCSC1=N/C(=C\c2cc(OCC)c(OC(C)=O)c([N+](=O)[O-])c2)C(=O)S1 | 13% | 12% | 6% | -116* | 6% | -2%
COc1cc(NC(=S)NCc2cccnc2)cc(OC)c1OC | -11% | -7% | -7% | x | 8% | -3%
CCCSc1nnc(NC(=O)Nc2ccccc2)s1 | 5% | u | 8% | -11 | -15% | 3%
O=C(N/N=C/c1ccc(-c2ccc([N+](=O)[O-])cc2)o1)[C@H]1C[C@@H]1c1ccccc1 | u | u | 2% | x | 6% | 0%
Nc1c(N=Nc2ccc(S(=O)(=O)CCOS(=O)(=O)O)cc2)c(S(=O)(=O)O)cc2cc(S(=O)(=O)O)c(N=Nc3ccc(S(=O)(=O)CCOS(=O)(=O)O)cc3)c(O)c12 | x | x | 30%[201 µM] | x | x | 45µM*[quencher]
O=C(NC(=O)N1CCN(c2ccc([N+](=O)[O-])cn2)CC1)c1ccccc1F | 2% | 8% | 4% | x | -1% | -9%
N#Cc1c(/N=C/c2cccnc2)sc2c1CCCC2 | u | -17% | 4% | x | 7% | -3%
CN1C(=O)C(N=Nc2ccccc2C(=O)O)N(C)C1=S (stereo not given) | 4.5µM* | 1% | -2% | x | -6% | 0%
CC(C)OC(=O)CSc1nnc(-c2cnccn2)n1C | 6% | -1% | -23% | -91* | 5% | 3%
Cc1ccc(S(=O)(=O)CC(CN2CCOCC2)N2CCOCC2)cc1 (stereo not given) | 3% | 8% | 2% | x | 8% | -4%
CCCCNC(=O)CSc1nc2ccccc2n1S(=O)(=O)c1ccc(Cl)cc1 | -6% | -6% | -13% | -119* | 8% | -3%
SMILES | Tau fibril ThT | Tau fluor cs | TRb SRC2 PPI | PNC inhibitor | Tau FP inhib | TR SRC2 fluor cs
Cc1ccc(C2=NN=C(NC(=O)CSc3nnc4c5ccccc5n(C)c4n3)SC2)cc1 | 2.8µM* | -22% | 4% | 27 | u | -5%
C/C(CC(=O)N1CCN(C=O)CC1)=N\NC(=O)c1cc2ccccc2cc1O | 25µM* | u | 30% | u | u | 45µM*[quencher]
COc1cccc(N2CCN(S(=O)(=O)c3ccc4[nH]c5c(c4c3)CCCC5)CC2)c1 | 2% | u | 0% | x | 0% | -5%
COC(=O)C1=C(C(=O)OC)SC2(S1)C(C(=O)OC)=C(C(=O)OC)SC1=C2c2cccc(C)c2NC1(C)C | 14µM* | u | 2% | -7 | u | -8%
O=C(c1cccnc1Cl)N(Cc1ccccc1)Cc1ccccc1 | -11% | -12% | 4% | x | -9% | 0%
O=C(NCCc1ccccn1)c1cc(-c2ccc(Cl)c(Cl)c2Cl)nc2ccccc12 | -14% | -17% | 0% | u | -4% | -1%
CCC1(C)N(O)C(C)(C)C(c2ccc(F)cc2)=[N+]1[O-] (stereo not given) | -2% | -1% | -8% | -100* | -7% | -3%
CCCOc1ccc(C(=O)N2CCN(c3ccc(NC(=O)CC)cc3Cl)CC2)cc1 | u | u | -1% | -15 | 9% | -8%
CCOc1ccc(/C=N/NC(=O)Cn2ccnc2C)cc1 | -1% | -6% | -1% | x | 0% | 0%
Cc1cccc(C)c1NC(=O)COC(=O)C1Cc2ccccc2CN1C(=O)c1ccccc1 (stereo not given) | 6% | 10% | 6% | u | 5% | -1%
Cn1c(SCC(=O)NCc2ccco2)nnc1-c1ccccc1 | -6% | 3% | 6% | 31 | 5% | 2%
Cc1ccc(NC(=S)N/N=C/c2c(C)[nH]c3ccccc23)cc1 | u | 14µM*[quencher] | 4% | x | 9% | -2%
CC1CCN(c2ccccc2NC(=S)NC(=O)c2ccc(-c3cccc([N+](=O)[O-])c3)o2)CC1 | -14% | -17% | -22% | u | 3% | 2%
Cc1cccc2cc(CN(C(=O)c3cccc(Cl)c3)c3ccccc3)c(=O)[nH]c12 | 13% | 2% | 2% | x | -9% | 3%
CCOC(=O)c1c(NC(=O)COC)sc2c1CCCC2 | u | -23% | -1% | -84* | -1% | -4%
COc1cc(/C=N/NC(=O)C(Cc2c[nH]c3ccccc23)NC(=O)OCC(C)C)cc([N+](=O)[O-])c1O (stereo not given) | 14µM* | -27% | -4% | 8 | 12% | -2%
O=C(O)CCn1[nH]c(=O)ccc1=O | 2% | 2% | 0% | -100* | 4% | -7%
CCCCC(=O)NC(=S)NNC(=O)CCc1ccccc1 | x | -12% | 1% | x | -4% | 0%
